Giardia killer: Giardia lamblia killing | Giardia lamblia trophozoite viability | activity change, % at 7.66 µM, hits read low | 340,000 compounds, 0.15% hits; in the data active = activity change below about -80%; inconclusive = between about -30% and that limit;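 also: parasites exposed to compound for two days anaerobically before the ATP read; % is scaled to controls: 0 for no effect and ±100 for the full control effect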
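Luminescence from cellular ATP indicates surviving trophozoites (100 cells/well) following 48 hrs anaerobic compound treatment at 37 deg C; signal develops 15-30 min at room temperature.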
RORgamma inh: ROR gamma (mouse) transcription inhibition; Drosophila S2 Gal4-RORgamma UAS-luciferase reporter, 20 h; Potency, µM (top dose mostly 53.6 µM), for the others: at the top dose activity change, negative = inhibition, hits mostly inhibitors; 310,000 compounds, 5.4% hits; also: potency is read from the fitted curve at half-maximal effect; % is scaled to controls: 0 for no effect and ±100 for the full control effect; nearly all actives have a fitted effect of over 60% in size
Target sequence (P51450 whole entry, looked up, the tested form may be a part): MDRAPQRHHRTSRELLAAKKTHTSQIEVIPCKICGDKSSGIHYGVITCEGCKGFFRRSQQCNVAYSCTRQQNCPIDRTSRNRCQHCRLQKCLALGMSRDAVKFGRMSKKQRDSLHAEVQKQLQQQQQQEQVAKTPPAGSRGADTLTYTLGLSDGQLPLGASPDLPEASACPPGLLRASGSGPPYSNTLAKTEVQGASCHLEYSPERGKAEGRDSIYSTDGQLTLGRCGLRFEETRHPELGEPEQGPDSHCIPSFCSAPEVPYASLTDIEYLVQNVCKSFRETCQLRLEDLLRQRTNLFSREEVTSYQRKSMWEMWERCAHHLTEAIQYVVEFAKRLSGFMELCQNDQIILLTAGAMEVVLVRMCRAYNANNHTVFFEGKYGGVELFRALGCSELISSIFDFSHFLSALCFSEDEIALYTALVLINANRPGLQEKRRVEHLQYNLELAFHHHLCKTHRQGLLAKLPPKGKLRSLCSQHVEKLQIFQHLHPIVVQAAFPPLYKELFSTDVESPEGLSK
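Luminescence from a UAS-regulated Photinus luciferase reporter in stably transfected Drosophila Schneider cells is measured; decreased signal marks ROR gamma inhibition. Fusion expression is induced by 700 uM copper sulfate for 20 hr.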
MCF10A rerep: DNA re-replication induction in MCF 10a cells; MCF 10A DNA re-replication, Hoechst nuclear intensity, 48 h; Potency, µM (highest dose often 46.1 µM), without a hit: at the highest dose activity, positive = re-replication, hits mostly activators; 350,000 compounds, 2.9% hits; also: potency is read from the fitted curve at half-maximal effect; % of control where 0% means no effect; nearly all actives have a fitted effect of over 50% in size
BCR signal inh: chronic active BCR signaling inhibition; ABC-DLBCL IkBa-CBG/CBR reporter, luminescence ratio, 4 h; Potency, µM (titrated, usually from 46.1 µM), inactives show at the top dose activity change, negative = inhibition, usual class: inhibitors; 340,000 compounds, 0.05% hits; active = well fitted inhibition curve with a large enough effect in the signal ratio, with a control signal flat, not every such curve was filed as active; inconclusive = small, poorly fitted or top-dose-only effect, or effect the other way, or a change in a side signal; the % refers to the signal ratio;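 also: potency is read from the fitted curve at half-maximal effect; plate controls were basal doxycycline-induced cells for no effect and cells given 10 µM MG132 for full effect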
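TMD8 ABC-DLBCL cells carrying doxycycline-inducible green luciferase fused to IkappaBalpha plus unfused red luciferase were exposed to compounds (up to 46 uM) for 4 hrs at 37C. Activity came from the overlap-corrected green/red luminescence ratio.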
Gal4-VP16 FLuc: Gal4-VP16 reporter inhibition counter-screen; Potency, µM (titrated, usually from 53.6 µM), for the others: at the highest dose activity, negative = inhibition, usual class: inhibitors; Drosophila S2 Gal4-VP16 UAS-luciferase, luminescence, 20 h; AID 2546; 310,000 compounds, 3.5% hits;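 also: Gal4-VP16 expression switched on by copper sulfate through the metallothionein promoter; potency is read from the fitted curve at half-maximal effect; % is scaled to controls: 0 for no effect and ±100 for the full control effect; nearly all actives have a fitted effect of over 50% in size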
SW480 rereplic: induces DNA re-replication in SW480 colon adenocarcinoma cells; SW480 DNA re-replication, Hoechst DNA content imaging, 48 h; Potency, µM (doses to about 46.1 µM), for inactives: at the highest dose re-replication activation, actives largely listed as activators; 340,000 compounds, 1.8% hits; AID 624297; also: potency is read from the fitted curve at half-maximal effect; % of control where 0% means no effect; nearly all actives have a fitted effect of over 55% in size
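Quantitative HTS format with DMSO vehicle controls; 48 hr drug incubation at 37 C, then 40 min Hoechst staining and scanning imager measurement at 405 nm excitation.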
* hit, by the source's call; ? = inconclusive; nt = not tested or not shown; ! = not active in a repeat; [ ] = dose if it differs, or a comment. An excerpt weighted towards active compounds, which were near 8.3% of everything screened. Unless noted, calls follow the shape of the dose curve; as a rule, active = well fitted curve in the direction sought with a large enough effect; inconclusive = small, poorly fitted or top-dose-only effect, or another doubt; inactive = no such curve, though single readings can be large; an effect the other way counts as inactive or inconclusive.

SMILES	Giardia killer	RORgamma inh	MCF10A rerep	BCR signal inh	Gal4-VP16 FLuc	SW480 rereplic
CC(=O)N(c1ccc2ccccc2c1)C1SC(=O)N(c2cccc(C)c2)C1=O (centres undefined)	5.6	nt	nt	nt	nt	nt
C=CC(=O)O	nt	9.4%[10 µM]	8.9%	nt	-1.9%	-4.7%
CC/C=C\C/C=C\C/C=C\C/C=C\C/C=C\C/C=C\CCC(=O)NCCO	nt	-25.2%	nt	nt	2.7%	nt
Cc1ccc(Cl)cc1N1CCN(C(=O)c2cc3c(=O)[nH]c4ccccc4c3n2C)CC1	4.9	121.1%	18.4µM*!	-4.1%	1.4%	-0.7%
CCOc1ccccc1/C=N/n1c(C2CCCCC2)n[nH]c1=S	7.7	4.47µM*	25.9µM*	0.1%	?	5.5%
COc1cccc(/C=N/n2c(-c3cccs3)n[nH]c2=S)c1	-7.9	7.08µM*	13.6%	14.4%	-22.6%	-2.6%
Oc1ccc(N=Nc2ccc3c(c2)OCCO3)c(O)c1	1.3	8.91µM*	-2.1%	?	10µM*	-7.6%
O=C(c1ccccc1)N1N=C(c2ccccc2)CC1c1ccccc1O (centres undefined)	4.2	4.47µM*	?	?	3.98µM*	?
O=C(NC(NC(=S)Nc1ccccc1Cl)C(Cl)(Cl)Cl)c1cccc(Cl)c1 (centres undefined)	-11.4	?	?	?	12.6µM*	?
Cc1cccc(C(=O)NC2=NCCS2)c1	-16.6	11.2µM*	?	5.8%	-28.8%	6.51µM*
Cc1ccc(-n2c(O)c(C=NCc3ccccn3)c3ccccc3c2=O)cc1C	-26.3	10µM*	18.2%	2.8%	22.4µM*	?
COc1ccc2c(c1)CCCC(Br)C2=O (centres undefined)	-1.3	nt	?	nt	nt	18.4µM*
O=C(Nc1nnc(-c2cccs2)o1)c1cccc(C(F)(F)F)c1	-19.4	0.112µM*	-10.6%	?	0.112µM*	?
O=C(N/N=C/c1c(O)n(-c2ccc(Cl)cn2)c(=O)c2ccccc12)C1CC1	-13.8	5.62µM*	4.5%	?	7.94µM*	?
CC(C)n1c(C(F)(F)F)nc2cc(C(=O)N3CCCCC3)ccc21	16.9	?	-1.1%	-0.6%	6.2%	-6.3%
Cc1nnc(SCc2ccc(Cl)cc2)nc1/C=C/N(C)C	-26.3	22.8%	18.4µM*	2.6%	17.2%	-4.9%
O=C(Cn1cnc2c(NCc3ccccc3)ncnc21)NCCCc1ccccc1	-15.5	nt	-2.0%	-1.9%	nt	-3.8%
CC(=O)N1CCC2(CC1)CCN(c1cccc(-c3ccccc3)c1)CC2	nt	28.8%	nt	nt	-9.7%	nt
S=c1nc(-c2ccccc2)c(-c2ccccc2)n[nH]1	10.6	8.91µM*	38.4%	?	-19.9%	-3.4%
Cc1cc(C(C)(C)C)ccc1OCCCCN1CCCC1	-10.4	93.1%	13µM*	?	?	4.1%
O=C(CCCCCn1c(=S)[nH]c2ccc(N3CCOCC3)cc2c1=O)NCc1ccc(Cl)cc1	-2.5	?	6.51µM*	-6.0%	7.2%	?
COC(=O)c1cccc(NC(=O)NC(=O)c2ccccc2Cl)c1	-25.3	?	14.3%	?	-12.6%	-4.1%
CCOC(=O)N1CCN(C(=O)C(=O)NN)CC1	13.0	-8.7%	-1.6%	0.7%	-1.3%	-4.3%
COc1ccc2oc(=O)cc(CN(C)Cc3ccccc3)c2c1	34.6	11.7%	?	-7.1%	?	3.7%
COc1ccc(O)c(/C=N/NC(=O)CCC(=O)Nc2cccc(C)c2)c1	-15.2	12.6µM*	?	4.4%	?	5.8µM*
SMILES	Giardia killer	RORgamma inh	MCF10A rerep	BCR signal inh	Gal4-VP16 FLuc	SW480 rereplic
CSCCC(=O)N1CCC(n2nccc2NC(=O)CCc2ccccc2)CC1	-24.8	-25.2%	2.7%	2.3%	-4.1%	0.3%
CCc1nccn1C(=O)c1cnn2c(C(F)F)cc(-c3ccc(C)cc3)nc12	12.6	25.5%	18.4µM*	1.4%	-12.1%	?
O=C(N/N=C/c1ccc([N+](=O)[O-])cc1)c1cccnc1	-10.4	?	5.8%	-0.8%	1.5%	3.2%
S=c1[nH]nc(-c2ccccn2)n1/N=C/c1ccc(Cl)c(Cl)c1	2.3	7.08µM*	-3.6%	7.1%	-23.4%	-40.2%
CCN(Cc1ccccc1)C(=O)COC(=O)[C@@H]1CCCN1C(=O)c1cccs1	-27.3	nt	14.9%	?	nt	2.0%
O=C(CSc1nnc(-c2ccccc2Cl)o1)N1CCCC1	-4.4	-11.3%	10.3%	-1.3%	3.9%	0.0%
COCCNC(=S)N/N=C/c1ccc2c(c1)OCCO2	-21.3	10µM*	3.2%	-12.3%	?	-22.4%
CCOc1ccc(C(=O)Nc2ccc(NC(=O)c3ccccc3)c(C)c2)cc1[N+](=O)[O-]	-3.9	4.6%	-1.4%	5.7%	3.0%	-4.1%
COc1ccc(OC)c(N/C(=N/C(=S)Nc2ccccc2)Nc2nc(C)cc(C)n2)c1	-11.3	?	1.6%	10.0%	0.708µM*	-1.2%
CC(C)(C)OC(=O)C(Cl)(C(=O)OC(C)(C)C)c1ccc2nnnn2n1	-23.3	12.6µM*	?	-9.9%	?	?
O=C(CCCCCn1c(=S)[nH]c2ccc(N3CCOCC3)cc2c1=O)NCc1ccc2c(c1)OCO2	-3.1	-37.1%	?	-9.0%	-5.3%	?
COC(=O)c1cc(S(=O)(=O)N(C)Cc2ccco2)c[nH]1	13.6	0.5%	-3.4%	-2.4%	-6.8%	-9.8%
CN(C)CCCNS(=O)(=O)c1ccc(NC2CCCCCC2)c([N+](=O)[O-])c1	-7.9	-13.2%	?	-10.8%	20µM*	?
CC(=O)N1CCC(N(CCN2CCOCC2)C(=S)Nc2ccc(C)cc2)CC1	-2.3	-1.3%	4.7%	11.1%	6.6%	?
CC(=O)c1cc(C(=O)N2CCc3c([nH]c4ccccc34)C2C2CCCCC2)[nH]n1 (centres undefined)	-15.8	41.0%	1.46µM*	-7.9%	-5.8%	11.2%
C/C(=C\c1ccc(N)cc1)c1nc2ccccc2[nH]1	5.2	-22.4%	3.2%	-1.0%	1.7%	-12.5%
N=C1/C(=C/c2cccn2Cc2ccc(F)cc2)C(=O)N=C2SC=CN12	-2.2	10µM*	4.61µM*	9.5%	-14.3%	6.1%
COc1cc(C2Nc3ccccc3C(=O)N2Cc2ccco2)cc(OC)c1OC (centres undefined)	-17.7	nt	nt	nt	nt	nt
CCOC(=O)c1c(NC(=O)c2c(-c3ccccc3)noc2C)sc(C)c1-c1ccccc1	-14.8	-0.3%	?	9.1%	0.8%	?

Screens from PubChem.
